Measured values from PubChem BioAssay AID425 (Sanford-Burnham Center for Chemical Genomics, 2006).
Several values for one entry are separate records, joined by “and”; a condition that tells them apart may be missing. Identical values can stand only once. Out of some 110,000 compounds screened, about 190 (0.17%) were called active. No stated cut-off is given here; in the data, active means inhibition above about 50%; inactive means the rest. This excerpt belongs to a sample that is enriched for actives. Measured potencies and affinities stand elsewhere.

Each molecule was assayed against Dual specificity protein phosphatase 6 (Rattus norvegicus) (UniProt Q64346) (assay: MKP-3 phosphatase inhibitors, primary screen, biochemical, rat enzyme, in vitro (AID 425;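 further: plate controls were vehicle for no effect and reference inhibitor for full effect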)). Conditions: recombinant MKP-3 phosphatase activity, fluorescence; at 20 µM; stronger effect = higher value.
Chain of Dual specificity protein phosphatase 6 (Rattus norvegicus) (Q64346 whole entry, looked up): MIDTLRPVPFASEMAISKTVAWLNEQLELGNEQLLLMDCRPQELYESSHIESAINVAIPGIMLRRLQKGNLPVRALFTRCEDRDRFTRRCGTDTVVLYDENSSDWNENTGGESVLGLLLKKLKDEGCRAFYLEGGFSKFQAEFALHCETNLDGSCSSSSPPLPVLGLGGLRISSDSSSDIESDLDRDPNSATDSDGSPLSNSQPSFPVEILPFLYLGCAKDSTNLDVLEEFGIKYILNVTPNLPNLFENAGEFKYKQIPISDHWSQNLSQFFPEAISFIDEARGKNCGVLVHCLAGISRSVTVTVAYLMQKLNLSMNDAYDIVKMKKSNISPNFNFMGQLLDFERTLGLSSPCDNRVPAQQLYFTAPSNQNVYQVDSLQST

inhibition, inactive:
CC(=O)/C(C1=C(C(C)(C)C)C(=O)C(=O)C(C(C)(C)C)=C1)=C(/C)O 6.5%
O=C(CSCc1cnn(-c2ccccc2)c1-n1cccc1)NCc1cccs1 -0.1%
CCOC(=O)c1c(C)n(C)c2ccc(OC(C)C(=O)OC)cc12 (stereo not given) -3.4%
O=C1c2ccccc2-c2onc3ccc(NC4CCCCC4)c1c23 -1.7%
O=C1c2ccccc2-c2onc3ccc(Sc4ccccc4)c1c23 7.7%
COn1c(C)c(C(C)=O)c2c3nonc3ccc21 -7.8%
COC(=O)C(C(=O)OC)C1=C/C(=N/S(=O)(=O)c2ccc(C)cc2)c2ccccc2C1=O 1.7%
Cc1cc(=O)n2[nH]c(C)c(-c3ccc(Cl)cc3)c2n1 -8.5%
Nc1ccc(S(=O)(=O)O)c2cccc(S(=O)(=O)O)c12 -2.3%
O=C1NC(=S)N(c2ccccc2F)C(=O)/C1=C/c1ccc(Sc2ccccc2)o1 7.1%
NC(=S)n1[nH]c(-c2ccccc2)c(N=Nc2ccc(C(=O)O)cc2)c1=O -0.5%
O=[N+]([O-])c1cccc(C2Nc3ccc4ccccc4c3C3C=CCC32)c1 (stereo not given) 8.7%
Cc1c(O)ccc2c1oc(=O)c1ccccc12 1.2%
Cc1ccc(C)n1-c1ccc(C(=O)O)c(Cl)c1 28.4%
COc1ccc(/C=C2\C=C(c3ccc(Br)cc3)OC2=O)cc1[N+](=O)[O-] 5.6%
COc1ccc(/C=N/NC(=O)c2cccc([N+](=O)[O-])c2)cc1Br -2.3%
C=CCc1cccc2cc(C(=O)NCc3ccccc3)c(=O)oc12 6.2%
C=CCN1C(=O)/C(=C\c2cc3c(cc2Br)OCO3)SC1=S 0.3%
CCc1ccc(C=NC23CN4CN(CN(C4)C2)C3)s1 -1.3% and -8.8%
Cc1cc(-c2ccccc2)nc2cc(C(=O)Nc3ccc(Cl)cc3)nn12 3.4%
O=C(Cn1c(O)c(N=NC(=O)c2ccc([N+](=O)[O-])cc2)c2ccccc21)Nc1ccccc1 0.9%
Cc1cc(N)ccc1-n1c(C)ccc1C -1.5%
COc1ccc(/C=C2/NC(=O)/C(=C/c3ccc(OC)cc3)C2=O)cc1 4.5%
Cc1cccc2cc(=O)[nH]c(C)c12 13.2%
COc1ccc(NC(=O)c2ccco2)cc1NC(=O)c1ccco1 0.7%
COc1ccc(/C=N/NC(=O)COc2ccc3c(C)cc(=O)oc3c2)cc1 -1.4%
CCCCSc1nc(C)c(CC(=O)OC)c(=O)[nH]1 -20.2%
C/C(=N\NS(=O)(=O)c1ccc(C)cc1)C(C)(C)CC(=O)O 0.4%
O=C(Nc1ccc(Cl)c(Cl)c1)Nc1nnc(-c2ccccc2)s1 -2.8%
Cc1c(CCC(=O)O)c(=O)oc2cc(O)ccc12 2.4%
Oc1ccccc1/C=N/Nc1cc(N2CCOCC2)nc(N2CCOCC2)n1 5.6%
O=C(NCC1CCCO1)c1cnn2c1NC(c1ccco1)CC2C(F)(F)F (stereo not given) -1.8%
CC(=O)c1ccc2c(c1)C1C=CCC1C(c1ccc(Cl)cc1)N2 (stereo not given) 14.4%
O=C1/C(=C/c2ccccc2[N+](=O)[O-])SC(=S)N1c1cccc(Br)c1 4.2%
O=C1C(Cl)=C/C(=N\S(=O)(=O)c2ccc(Cl)cc2)C(Cl)=C1Cl -1%
Cc1ccc(NC(=O)C(=O)N/N=C/c2cccs2)cc1 0.5%
O=C(O)CCCCCN1C(=O)/C(=C\c2ccc(-c3ccc(Cl)c(Cl)c3)o2)SC1=S 1.8%
CCn1nc(NC(=O)c2ccncc2)c2cc3cc(C)ccc3nc21 -13.2%
Cc1cc(Nc2ccccc2)n(-c2ccccc2)n1 -6.8%
N/C(=N/O)c1nc(N2CCCCC2)nc(N2CCCCC2)n1 -8.2%
CC1=C(C(=O)Nc2cccc(C)c2)C(c2cc(Br)ccc2O)NC(=O)N1 (stereo not given) -0.3%
COc1cccc(C(=O)Nc2ccc(OC(F)(F)F)cc2)c1 3.1%
COc1cccc(C2=NN(C(=O)COc3ccccc3)C(O)(C(F)(F)F)C2)c1 (stereo not given) 1.7%
O=C1C(=O)c2ccccc2C(O)=C1c1ccc([N+](=O)[O-])cc1 -1.5%
Cc1ccc(S(=O)(=O)Nc2cc(C)c(O)c(Sc3ncn[nH]3)c2)cc1 4.4%
CCOc1ccccc1NC(=O)C1C2C=CC(O2)C1C(=O)O (stereo not given) -14.3%
O=C1N=c2ccccc2=C1c1sc(=Nc2ccccc2)n(-c2ccccc2)c1O -2%
O=C(O)COc1ccc2c(=O)c(-c3ccc(Cl)cc3)coc2c1 2%
CC(=O)NC1=C(N(C)C)C(=O)c2ccccc2C1=O 0.7%
Cc1ccc(-c2ccccc2)n1-c1ccccc1C(=O)O 5%

inhibition, active:
CC1(C)OC(=O)C(=Cc2ccc(I)o2)C(=O)O1 101%
O=c1[nH]c(=S)n(-c2ccccc2F)c(O)c1C=C1C=CC=N1 60.5%
O=C1NC(=O)/C(=C/c2ccccc2[N+](=O)[O-])S1 79.4%
COc1ccc(/C=C2\NC(=O)c3ccccc3C2=O)cc1 121%
Cc1ccc(C)c(S(=O)(=O)/N=C2\C=CC(=O)c3ccccc32)c1 63.5%
O=[N+]([O-])c1ccc(C=Nc2ccc(Cl)c([N+](=O)[O-])c2)s1 67.5%
Cc1ccc(S(=O)(=O)Nc2cc(Sc3ncn[nH]3)c(O)c3ccccc23)cc1 56%
Cc1cc(N2C(=O)NC(=O)/C(=C\c3ccc([N+](=O)[O-])o3)C2=O)ccc1Br 65.5%
CCn1c(/N=C/c2c(O)ccc3ccccc23)nc2ccccc21 78.4%
Cc1ccc(C)n1-c1ccc(Cl)cc1C(=O)O 104%
